Drawing on PubChem BioAssay (NCI), this text covers growth for nine compounds.

Experiment in all cases: NCI-60 one-dose screen, 48 h (100 = growth as untreated, 0 = no growth, -100 = all killed)
Details in all cases: 10 µM unless noted

Assay [1] relates to NCI-H23 lung.
Assay [2] relates to NCI-H226 lung.
For assay [3], the system named is NCI-H322M lung.
In assay [4] the test system is HOP-62 NSCLC.
In assay [5] the test system is NCI-H460 lung.
The test system of assay [6] is NCI-H522 lung.
Assay [7] deals with A549/ATCC NSCLC.
In assay [8] the test system is 786-0 renal.
The subject of assay [9] is DU-145 prostate.
Assay [10] relates to K-562 leukemia.
Assay [11] relates to MALME-3M melanoma.
Assay [12] has as its system MDA-MB-231 breast.
For assay [13], the system named is RXF 393 renal.
Assay [14] concerns SF-268 CNS.
Assay [15] concerns SF-295 CNS.
Assay [16] relates to SF-539 CNS.
Assay [17] concerns UACC-257 melanoma.
The test system of assay [18] is M14 melanoma.
Assay [19] deals with HCT-15 colon.
Assay [20] concerns COLO 205 colon.

Structures are written as SMILES. About 83,000 compounds went through this panel and 20% of them were active in at least one assay; those are over-represented in the sample as a whole.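 Growth was measured after 48 h exposure to one concentration of compound in 96-well plates. Values under 10 count as active.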 A number with no mark means an inactive call. Active and inactive are the calls of the source.

In the case of `O=C(c1ccccc1)c1ccccc1Cl`, the growth in assay [1] was 100%; in [2], 105%; in [3], 108%; in assay [4] it was 105%; in [5], 104%; in assay [6], 92.4%. Besides, the growth in assay [7] is 98.9%; in [8], 98.8%; in assay [9] it was 108%; in assay [10], 100%; in assay [11], 102%; in [12], 105%. Besides, the growth in assay [13] is 111%; in [14], 109%; in assay [15], 110%; in assay [16], 100%; in [17] it was 97.8%; in assay [18] it was 101%. Besides, the growth in [19] is 104%.
As to `CCOC(=O)C(C(C)=O)c1nc2sc3cc(Cl)ccc3n2c(=N)c1C#N` (centres undefined), the growth in [1] was 78.2%; in assay [2] it was 43%; in assay [3] it was 105%; in [4] it was 102%; in [5], 96.1%; in assay [6] it was 95.2%. Moreover, the growth was 90.7% in assay [7]; 84.5% in [8]; 109% in assay [9]; 87.4% in assay [10]; 52.5% in assay [11]; 62.4% in assay [12]. In addition, the growth in [13] is 50.8%; in assay [14], 64.6%; in assay [15], 74.7%; in [16], 99.9%; in assay [17], 72.6%; in [18] it was 77.8%. Also, in [19], the growth was 122%.
Regarding `Cc1nn(-c2ccc(Cl)cc2)c2nc3c(nc12)C(=O)C(=O)c1ccccc1-3`, the growth was 75.5% in [1]; 65.2% in assay [2]; 65.1% in assay [3]; 72.1% in assay [4]; 5.27% (active) in assay [5]; 79.7% in [6]. In addition, the growth in assay [7] was 18.2%; in [8], 89.5%; in [20], 54.3%; in assay [9] it was -22% (active); in assay [11], 36.8%; in assay [12], 40.4%. Moreover, the growth was 89.6% in [13]; 89.3% in assay [14]; 12.1% in assay [15]; 69.2% in assay [17]; 75.5% in [18]; 73.9% in [19].
As for `N#Cc1c(N2CCOCC2)nc2sc3cc(Cl)ccc3n2c1=N`, the growth in [1] is 88.2%; in [2] it was 88.3%; in assay [3] it was 117%; in assay [4], 90.2%; in assay [5], 91.4%; in assay [6], 93.7%. Further, the growth was 102% in [7]; 95.3% in assay [8]; 110% in assay [9]; 106% in [10]; 117% in [11]; 75.9% in assay [12]. Also, the growth in assay [13] is 72.7%; in [14], 94.4%; in [15], 118%; in [16], 97.3%; in assay [17] it was 103%; in assay [18], 111%. Besides, the growth in assay [19] is 102%.
For the compound `c1ccc(-c2nn[nH]n2)c(-c2ccc(CN3CCN(c4nsc5ccccc45)CC3)cc2)c1`, the growth is 85.7% in [1]; 105% in assay [2]; 96.7% in [3]; 110% in [4]; 98.4% in assay [5]; 69% in assay [6]. Further, the growth is 98.6% in assay [7]; 110% in assay [8]; 114% in assay [20]; 97.5% in [9]; 108% in assay [11]; 88.6% in assay [12]. The growth in [13] is 113%; in assay [14] it was 98.3%; in assay [15] it was 94.1%; in [17], 99.8%; in [18] it was 108%; in assay [19], 82.9%.
Regarding `O=C(COC(=O)[C@H](C[Se][Se]C[C@H](NC(=O)c1ccc(Br)cc1F)C(=O)OCC(=O)c1ccc(F)cc1)NC(=O)c1ccc(Br)cc1F)c1ccc(F)cc1`, the growth in assay [1] is -37.3% (active); in assay [2], -73.2% (active); in assay [3], -23.2% (active); in assay [4], -6.31% (active); in assay [5] it was -35.6% (active); in assay [6] it was -85.2% (active). For the same compound, the growth was -41.2% (active) in assay [7]; -94.6% (active) in assay [8]; -100% (active) in [9]; -1.8% (active) in [10]; -64.4% (active) in [11]; -82.2% (active) in assay [12]. For the same compound, the growth in assay [13] is -99.3% (active); in assay [14], -74.1% (active); in [15], -65.8% (active); in assay [16], -98.5% (active); in [17], -50.2% (active); in assay [18], -64.6% (active). Further, the growth in assay [19] was -42.6% (active).
As for `CCC(C)CC(CC)NCCN1CCN(C(CC)CC(C)CC)C1=S` (centres undefined), the growth in assay [1] was 42.5%; in assay [2] it was 47%; in [3], 78.8%; in [4], 29.1%; in [5] it was 9.44% (active); in [6], -12% (active). Besides, the growth in assay [7] was 50.2%; in assay [8], 56.5%; in assay [9], 29.5%; in assay [11] it was -33.8% (active); in [12], -12.4% (active); in assay [14], 61.8%. Besides, the growth in [15] is 56.1%; in [16], 69.2%; in [17] it was 39.5%; in assay [18], -47.3% (active).
Regarding `COc1ccc(C2=NNC(c3cc(Cc4ccc(O)c(C5CC(c6ccc(OC)cc6)=NN5)c4)ccc3O)C2)cc1` (centres undefined), the growth is 35.9% in assay [1]; 82.6% in assay [2]; 32.1% in [3]; 60% in assay [4]; 27.5% in assay [5]; -7.59% (active) in assay [6]. Further, the growth was 35.2% in [7]; 56.1% in assay [8]; 69.3% in assay [9]; 78.9% in [11]; 58.3% in assay [12]; 72.6% in assay [13]. Also, the growth was 44% in [14]; 6.47% (active) in [15]; 57.2% in [16]; 70.6% in assay [17]; 59.3% in assay [18]; 43.3% in assay [19].
Consider `O=C(/C=C/c1cccnc1)NCCCCC1CCCN(C(=O)c2ccccc2)C1` (centres undefined), for which the growth in [1] was 70.1%; in assay [2], 98.5%; in assay [3], 65.3%; in assay [4], 85.1%; in [5], 29%; in assay [6], 1.41% (active). The growth in [7] is 49%; in assay [8], 71.7%; in [9] it was 33.4%; in assay [11] it was 83.7%; in assay [12], 82.6%; in assay [13] it was 109%. Further, the growth was 74% in assay [14]; 4.84% (active) in assay [15]; 28% in assay [16]; 109% in assay [17]; 18.7% in assay [18]; 42% in [19].
